Source: PubChem BioAssay AID651674 (The Scripps Research Institute Molecular Screening Center, 2012)
The campaign covered roughly 2,200 compounds. About 1,700 (77%) were called active.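 The calls were made as follows: active = mean inhibition across replicate wells exceeding the computed hit threshold (cut at about 13% in these data); inactive = the rest.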 The set was probably picked from earlier hits. Not all results are given here.

Target: Hepatocyte nuclear factor 4-alpha (Homo sapiens) (UniProt P41235)
Sequence (P41235 whole entry, looked up, the tested form may be a part): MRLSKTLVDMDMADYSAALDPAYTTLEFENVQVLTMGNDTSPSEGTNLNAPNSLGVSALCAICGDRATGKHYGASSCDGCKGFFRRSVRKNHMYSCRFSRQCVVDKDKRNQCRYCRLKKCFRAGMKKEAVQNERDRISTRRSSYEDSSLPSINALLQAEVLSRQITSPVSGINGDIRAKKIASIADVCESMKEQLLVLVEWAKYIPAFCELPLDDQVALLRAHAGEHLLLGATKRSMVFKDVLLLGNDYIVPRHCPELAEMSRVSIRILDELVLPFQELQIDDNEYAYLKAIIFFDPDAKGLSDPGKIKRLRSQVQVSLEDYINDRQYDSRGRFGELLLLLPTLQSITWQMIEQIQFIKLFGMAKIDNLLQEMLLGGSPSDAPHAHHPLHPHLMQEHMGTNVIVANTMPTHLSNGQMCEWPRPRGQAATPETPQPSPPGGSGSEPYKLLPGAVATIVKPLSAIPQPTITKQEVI
Test: blockers of HNF4 self-association – biochemical, split-luciferase complementation, luminescence, counter-screen for ABHD5-PLIN5 interaction inhibitor project (AID 651674);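 also: light from luciferase halves that rejoin when HNF4 fusion proteins dimerize; 0% = DMSO only wells and the 100% control is not given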
Conditions: HNF4 dimerization, at 4 µM, hits give high values

Row | Compound | inhibition
1 | CN(C)CC1Oc2ccccc2OC1(O)c1ccccc1 (stereo not given) | 104% (active)
2 | COc1ccc(CN2C(=O)NC(=O)/C(=C\c3ccc(OC)c(OC)c3OC)C2=O)cc1 | 31.3% (active)
3 | CCc1nnc(NS(=O)(=O)c2ccc(N=Cc3c(O)n(-c4ccccc4)c(=O)[nH]c3=O)cc2)s1 | 33.6% (active)
4 | Cc1cccc(N2C(=O)NC(=O)/C(=C\c3cnn(-c4ccccc4)c3)C2=O)c1 | 68.7% (active)
5 | CCOC(=O)[C@]12Cc3ccccc3[C@H]1N(C1CCCCC1)C(=O)c1cc(OC)ccc12 | 27.9% (active)
